This excerpt belongs to a sample that is enriched for hits.
HT1080 IDH1KD tx = qHTS for induction of synthetic lethality in tumor cells producing 2HG: qHTS for the HT-1080-IDH1KD cell line. HT-1080 IDH1 knockdown viability, ATP luminescence, 48 h. Potency, µM (series often up to 46.1 µM), for inactives: at the top dose activity, negative = toxicity, actives largely listed as cytotoxic. 360,000 compounds, 2% hits. AID 686971, 2013;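 also: potency is read from the fitted curve at half-maximal effect; 0% = DMSO wells and -100% = cell-free medium wells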
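Luminescent ATP read-out (CellTiter-Glo, 10 min at room temperature) after 48 h compound exposure at 37 °C gave viability of IDH1-knockdown HT-1080 cells. Activity was normalised to DMSO and cell-free wells, then fitted as concentration-response curves.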
DT40 TDP1 CPT = qHTS for Inhibitors of human tyrosyl-DNA phosphodiesterase 1 (TDP1): qHTS in cells in presence of CPT; 420,000 compounds, 12% hits; Potency, µM (doses to about 46.2 µM), inactives show at the highest dose activity change, negative = growth inhibition, most hits filed as inhibitors; AID 686979, 2013; chicken DT40 Tdp1-/-;hTDP1 cells + 20 nM CPT, ATP luminescence, 48 h; also: potency is read from the fitted curve at half-maximal effect; nearly all actives have a fitted effect of over 55% in size
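Chicken DT40 Tdp1-/- cells complemented with human TDP1, 400 cells/well, exposed to compounds plus 20 nM camptothecin for at least 48 h at 37 C; viability read as ATP content by CellTiter-Glo luminescence.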
DT40 TDP1 no CPT = qHTS for Inhibitors of human tyrosyl-DNA phosphodiesterase 1 (TDP1): qHTS in cells in absence of CPT; 420,000 compounds, 15% hits; DT40 Tdp1-/- hTDP1 cells, no CPT, ATP luminescence, 48 h; Potency, µM (top dose mostly 46.2 µM), for inactives: at the top dose activity change, negative = growth inhibition, most hits filed as inhibitors; also: potency is read from the fitted curve at half-maximal effect; nearly all actives have a fitted effect of over 55% in size
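Compound effects on proliferation are scored in DT40 Tdp1-/-;hTDP1 cells in the absence of CPT. ATP levels (CellTiter-Glo luminescence) are recorded after a ≥48 hr, 37 °C incubation.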
IL1B secr inh = qHTS for Inhibitors of Inflammasome Signaling: IL-1-beta AlphaLISA Primary Screen. AID 743279, 2014. 360,000 compounds, 4.7% hits. THP-1 LPS/ATP IL-1B secretion, AlphaLISA, 16 h; stronger effect = lower value. activity change, % at 57.5 µM; in the data active = activity change below about -50%; inconclusive = mostly about -30% to -49%
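THP-1 cells pretreated 1 hr with compounds (up to 57.5 uM final), then stimulated with LPS (250 ng/mL final) plus ATP (1.25 mM final); secreted IL-1B measured by AlphaLISA after 16 hr, decreased signal indicating inhibition.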
HT1080NT lethal = qHTS for induction of synthetic lethality in tumor cells producing 2HG: qHTS for the HT-1080-NT fibrosarcoma cell line. 360,000 compounds, 1.6% hits. HT-1080-NT fibrosarcoma viability, CellTiter-Glo ATP luminescence, 48 h. Potency, µM (highest dose often 46.1 µM), without a hit: at the top dose activity, negative = less viability, usual class: cytotoxic;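 also: NT is the 2HG producing partner of a matched IDH1 knockdown line; potency is read from the fitted curve at half-maximal effect; 0% = DMSO-treated cells and -100% = media-only wells without cells; nearly all actives have a fitted effect of over 55% in size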
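A 48-hour cytotoxicity screen used HT-1080-NT cells plated 2 hours before compound delivery. ATP-based CellTiter-Glo luminescence measured viability, normalized to DMSO and no-cell controls.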
ALOX12 inh = Primary qHTS assay for inhibitors of human arachidonate 12S-lipoxygenase (ALOX12): Round 2; Polyunsaturated fatty acid lipoxygenase ALOX12 (Homo sapiens), P18054; purified 12hLO, xylenol orange hydroperoxide absorbance; Potency, µM (doses to about 108 µM), for the others: at the top dose activity change, negative = inhibition, actives largely listed as inhibitors; 580,000 compounds, 1.1% hits; AID 1671190, 2021; also: potency is read from the fitted curve at half-maximal effect
Target sequence (P18054 whole entry, looked up): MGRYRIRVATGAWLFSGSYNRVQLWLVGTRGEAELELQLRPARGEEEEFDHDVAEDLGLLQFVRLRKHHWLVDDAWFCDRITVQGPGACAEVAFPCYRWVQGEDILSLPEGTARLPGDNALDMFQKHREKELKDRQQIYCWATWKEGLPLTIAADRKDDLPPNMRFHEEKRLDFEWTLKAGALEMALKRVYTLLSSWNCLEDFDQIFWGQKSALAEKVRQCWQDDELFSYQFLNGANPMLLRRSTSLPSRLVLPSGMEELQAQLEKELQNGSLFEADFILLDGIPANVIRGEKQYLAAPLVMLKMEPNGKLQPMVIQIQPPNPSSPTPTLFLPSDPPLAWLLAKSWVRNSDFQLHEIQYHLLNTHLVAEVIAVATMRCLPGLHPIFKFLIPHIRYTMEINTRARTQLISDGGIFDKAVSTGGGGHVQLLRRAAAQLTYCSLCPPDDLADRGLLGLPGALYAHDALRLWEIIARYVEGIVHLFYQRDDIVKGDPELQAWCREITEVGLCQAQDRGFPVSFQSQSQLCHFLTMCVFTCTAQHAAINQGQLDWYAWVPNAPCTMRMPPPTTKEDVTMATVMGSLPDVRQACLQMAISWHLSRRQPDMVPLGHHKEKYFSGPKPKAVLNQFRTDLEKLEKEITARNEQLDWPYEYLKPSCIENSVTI
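Purified human 12hLO (150 nM final) in 25 mM Hepes, 0.01% Triton X-100, pH 7.0 was preincubated 15 min at room temperature with compound. Then 40 uM arachidonic acid was added, 30 min. Hydroperoxide was read by Fe-XO absorbance ratio 573/405 nm.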
Numbers without * were called inactive; ? = inconclusive; · = no result given; [ ] = another dose, or the depositor's remark. Unless noted, calls follow the shape of the dose curve; as a rule, active = well fitted curve in the direction sought with a large enough effect; inconclusive = small, poorly fitted or top-dose-only effect, or another doubt; inactive = no such curve, though single readings can be large; an effect the other way counts as inactive or inconclusive. Unless noted, % is scaled to controls: 0 for no effect and ±100 for the full control effect.

SMILES	HT1080 IDH1KD tx	DT40 TDP1 CPT	DT40 TDP1 no CPT	IL1B secr inh	HT1080NT lethal	ALOX12 inh
COc1ccc(NC(=O)c2cc(-c3cc(F)ccc3OCC3CCCO3)n[nH]2)cc1OC (stereo unspecified)	?	?	21µM*	-81*	-27%	-3%
C=CCN1CC2(CCC1=O)CCN(S(=O)(=O)c1ccc(F)cc1)CC2	·	·	·	·	·	30%
CC(C)=CC(O)C/C(C)=C/COc1ccc2ccc(=O)oc2c1 (stereo unspecified)	?	7.3µM*	9.2µM*	?	23µM*	26%
O=C(/C=C/c1cc2ccccc2o1)c1ccccc1O	-22%	-6%	?	-102*	?	9%
Cc1cnc(CNC(=O)C2(N3CCCCC3)Cc3ccccc3C2)cn1	·	·	·	·	·	23%
CN(C)c1ccc(/C=N/NC(=O)C2CC2c2ccccc2)cc1 (stereo unspecified)	-23%	-27%	-26%	-30	7%	19%
COc1ccc2c(c1)c1c(c(=O)n(-c3cccc(C)c3)c(=O)n1CC(=O)NCc1ccc(C)cc1)n2C	·	?	?	·	·	0%
CCOC(=O)c1c(CSc2ccccc2)n(C)c2cc(Br)c(OC)c(O)c12	3%	?	?	-27	-1%	9%
Cc1ccc(N2CCN(C(=S)c3ccc(N(C)C)cc3)CC2)cc1	-20%	?	?	-12	-24%	?
CCCCc1cc(=O)oc2c(C)c(OCC(=O)N3CCC(C(=O)O)(c4ccccc4)CC3)ccc12	-15%	18%	-23%	4	-14%	-18%
CCOC(=O)c1nn(-c2ccccc2)c(=O)c2c(N)scc12	1%	8.2µM*	15µM*	19	2%	35µM*
CC(=O)Nn1cnc2c(c1=O)C1(CCCC1)Cc1ccccc1-2	?	-1%	0%	16	2%	0%
CCc1noc(-c2cccn3c(CNC(=O)COc4ccccc4)nnc23)n1	·	·	·	·	·	66%
CN(C)CCNc1ccc(CO)c2oc3ccc(O)cc3c(=O)c12	21µM*	0.13µM*	0.65µM*	-98*	?	?
COc1ccc(Cl)cc1NC(=O)Cn1cc(C(=O)c2ccc(C)cc2)c(=O)c2ccc(C)nc21	·	?	23µM*	·	·	-29%
O=C(O)c1cccc(S(=O)(=O)Nc2ccc(Cc3ccncc3)cc2)c1	7%	-14%	24%	5	8%	-1%
CCOc1ccc(C(C)=O)cc1COc1ccc(-n2cnnn2)cc1	-2%	-23%	?	-57*	-1%	1%
Cc1cccc(N2C(=O)CSC23C(=O)N(CC(=O)NCc2ccccc2Cl)c2ccccc23)c1 (stereo unspecified)	·	?	21µM*	·	·	-14%
COc1cccc(CN2CC3(C2)C(=O)N(Cc2ccccc2)C(=O)[C@@H]2C[C@@H](O)CN23)c1	·	·	·	·	·	22%[176 µM]
O=C(NC1CC(=O)N(Cc2ccccc2C(F)(F)F)C1)c1ccsc1 (stereo unspecified)	·	·	·	·	·	39%
CC(=O)C1=C(O)C(CSCc2ccccc2)N(C)C1=O (stereo unspecified)	-1%	-21%	?	17	2%	10µM*
CCOC(=O)c1cc(CC)sc1/N=C/c1c(O)ccc2ccccc12	18µM*	1%	?	14	-29%	-7%
